# Most compounds without a hit are left out; they make up all but 7.5% or so of the library.
# SMN2 splice enh: SMN2 splice variant enhancement; HEK293 SMN2-luciferase splicing reporter, luminescence, 30-36 h; Potency, µM (series often up to 46.1 µM), inactives show top-dose activity change, positive = activation, usual class: activators; actives 2.8% (n = 210,000); also: % of control where 0% means no effect; nearly all actives have a fitted effect of over 55% in size
#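 HEK293 cells carry an SMN2 […]–luciferase reporter in which exon 7 inclusion puts luciferase in frame. Cells were plated 10-12 h before compound addition, then incubated 30-36 h at 37C. ONE-Glo luminescence was read; sodium butyrate at 4.5 mM final served as control.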
# Rab9 prom act: Rab9 promoter activation; Huh7 Rab9 promoter-luciferase reporter, luminescence, 24 h; Potency, µM (series often up to 9.22 µM), for the others: at the top dose activation, negative = inhibition, usual class: activators; actives 2.8% (n = 320,000); AID 485297; also: % of control where 0% means no effect; nearly all actives have a fitted effect of over 60% in size
#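 Steps: seed 1500 Huh7 Rab9-luc cells per well, rest 2 h at 37 °C; add compound in DMSO; incubate 24 h; add luciferase reagent, 10 min ambient; read luminescence.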
# FLuc counter: inhibits or activates purified firefly luciferase, miR-21 counter-screen | P08659 | purified FLuc, Km substrates, luminescence inhibition | Potency, µM (doses to about 57.5 µM), without a hit: top-dose activity change, negative = inhibition, most hits filed as inhibitors | actives 6.9% (n = 360,000) | AID 588342;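 also: plate controls were vehicle for no effect and reference inhibitor for full effect; nearly all actives have a fitted effect of over 55% in size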
# Target sequence (P08659 whole entry, looked up): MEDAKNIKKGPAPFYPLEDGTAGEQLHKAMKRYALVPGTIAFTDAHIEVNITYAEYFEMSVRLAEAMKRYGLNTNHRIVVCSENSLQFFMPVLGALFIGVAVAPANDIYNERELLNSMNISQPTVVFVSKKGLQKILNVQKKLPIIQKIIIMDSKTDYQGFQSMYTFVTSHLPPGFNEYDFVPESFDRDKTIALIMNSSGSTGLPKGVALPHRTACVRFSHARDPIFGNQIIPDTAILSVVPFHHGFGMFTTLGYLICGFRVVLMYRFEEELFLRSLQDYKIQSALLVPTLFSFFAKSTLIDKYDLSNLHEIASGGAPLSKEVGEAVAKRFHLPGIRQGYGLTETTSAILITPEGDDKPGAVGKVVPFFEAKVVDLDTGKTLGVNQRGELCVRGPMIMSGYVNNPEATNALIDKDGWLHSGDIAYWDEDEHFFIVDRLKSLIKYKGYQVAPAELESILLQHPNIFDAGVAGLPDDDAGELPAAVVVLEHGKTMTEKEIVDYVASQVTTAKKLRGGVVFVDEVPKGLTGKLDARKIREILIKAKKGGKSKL
#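 Purified P. pyralis luciferase (10nM final) with 10uM D-luciferin and 10uM ATP (Km levels) in 50mM Tris acetate pH 7.5, 10mM Mg acetate, 0.01% Tween-20, 0.05% BSA; qHTS 6-point titration, ~60 µM downward; luminescence read.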
# ELG1 genotox: inducers of genotoxicity in HEK293T ELG1-luciferase cells | HEK293T ELG1-luciferase reporter, luminescence, 16 h | Potency, µM (titrated, usually from 46 µM), inactives show at the top dose activity change, positive = activation, usual class: activators | actives 1.3% (n = 330,000); also: % of control where 0% means no effect; nearly all actives have a fitted effect of over 60% in size
#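 After overnight (16 hr) compound treatment at 37 °C, ELG1-luciferase HEK293T cells were lysed with ONE-Glo; luminescence quantified 30 min later at room temperature.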
# NPC1 prom act: activates the NPC1 promoter; Huh7 NPC1 promoter luciferase reporter, 24 h; Potency, µM (highest dose often 9.22 µM), inactives show top-dose activation, hits mostly activators; actives 2.4% (n = 320,000); also: % of control where 0% means no effect; nearly all actives have a fitted effect of over 60% in size
#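 Quantitative HTS used a cell-based reporter: Huh7 cells stably bearing the NPC1 promoter upstream of luciferase were treated with compounds for 24 h, and promoter activation was read as luminescence.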
# Luc counter: Kinase-Glo luciferase inhibition (counter-screen) | Q27757 | Kinase-Glo luciferase, ATP luminescence, 8 min | Potency, µM (top dose mostly 38.3 µM), for the others: at the highest dose activity change, negative = inhibition, hits mostly inhibitors | actives 0.28% (n = 200,000); also: % is scaled to controls: 0 for no effect and ±100 for the full control effect; nearly all actives have a fitted effect of over 60% in size
#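 Recombinant Kinase-Glo luciferase, 10 uM ATP (linear range), luciferin; imidazole pH 7.2 / KCl / MgCl2 / Tween / BSA buffer; 8 min RT; luminescence.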
# Starred values were filed as active, the others as inactive; ? = inconclusive; . = no result given; [ ] = dose if it differs, or a comment. Calls follow the shape of the dose curve; as a rule, active = well fitted curve in the direction sought with a large enough effect; inconclusive = small, poorly fitted or top-dose-only effect, or another doubt; inactive = no such curve, though single readings can be large; an effect the other way counts as inactive or inconclusive. Potency is read from the fitted curve at half-maximal effect.
SMILES,SMN2 splice enh,Rab9 prom act,FLuc counter,ELG1 genotox,NPC1 prom act,Luc counter
Cc1c(Cl)cccc1NC(=O)CN1C(=O)COc2ccc(S(=O)(=O)Nc3ccccc3)cc21,.,.,-3%,.,.,.
CCCc1cc(C(=O)Nc2nnc(C)s2)cs1,?,3.5µM*,9.5µM*,?,?,-6%
COc1ccc2c(c1)CCC1[C@@H]2CCC2(C)[C@@H](NCCCCCCN3C(=O)C=CC3=O)CC[C@@H]12 (some centres not stated),.,.,.,.,.,-1%
O=C(Nc1cc(-c2nc3ccccc3s2)ccc1Cl)c1ccc2c(c1)OCO2,8%,1%,11µM*,6%,-1%,-3%
Cc1ccc(C(=O)/C=C\Nc2ccc(C)c(C)c2)cc1,11µM*,1.6µM*,2.1µM*,?,2µM*,-4%
Cn1cccc1C(=O)N1CCC2(CCCN(c3ccncc3)C2)CC1,-4%,.,.,.,.,0%
Cc1c(C(=O)Nc2ccc(Oc3ccccc3)cc2)sc2nc3n(c(=O)c12)CCC3,-38%,0%,?,-4%,3%,-4%
CCOc1ccc2[nH]c(=O)c(CN(Cc3cccnc3)C(=O)Nc3ccccc3OC)cc2c1,?,-4%,17µM*,1%,-1%,-5%
N#Cc1ccccc1OCC(=O)NC(=O)NCc1ccco1,.,?,19µM*,?,?,.
COc1ccccc1Cn1c(SCC(=O)C(C)(C)C)nc2ccccc2c1=O,.,.,-1%,.,.,.
CC(=O)N1CCCc2cc(S(=O)(=O)N3CCC(C(=O)N(Cc4ccccc4)C(C)C)CC3)ccc21,.,.,2%,.,.,.
O=C(Nc1nc(-c2nc3ccccc3s2)cs1)C1CC1,7.1µM*,0.71µM*,3µM*,2.6µM*,1.4µM*,-3%
CN(c1ccc(F)cc1)S(=O)(=O)N1CCCC(C(=O)NCCc2ccccc2)C1 (configuration not stated),.,.,-8%,.,.,.
CCOC(=O)c1c(NC(=O)c2cc3nc(-c4ccc(OC)cc4)cc(C(F)(F)F)n3n2)sc(C)c1C,.,.,-1%,.,.,.
Nn1c(Cc2ccccc2)nc2sc3c(c2c1=O)CCC3,.,1%,0%,-7%,-3%,.
Cc1c(C(=O)N2CCC(C(=O)Nc3ccc(F)c(Cl)c3)CC2)sc2nc[nH]c(=O)c12,.,.,1%,.,.,.
CC(C)(C)c1ccc(C(=O)NCCOc2ccccc2F)cc1,.,?,0.27µM*,0.73µM*,16%,.
CSc1ncccc1C(=O)Nc1ccc2nc(C)sc2c1,.,1%,17µM*,12%,23%,.
COc1cccc(CNC(=O)CCC2CCCN(C(=O)c3ccoc3)C2)c1 (configuration not stated),.,2%,3%,1%,3%,-1%
Cc1ccc(Nc2cc(-c3ccccc3)nc(C)n2)cc1,.,.,24µM*,.,.,.
N/C(=N\OC(=O)C(c1ccccc1)c1ccccc1)c1cccnc1,-6%,-2%,0%,1%,1%,0%
O=C(Nc1ccc2nc(-c3ccc4nc[nH]c4c3)[nH]c2c1)c1cccs1,-7%,-3%,21µM*,-1%,-1%,1%
CN1[C@@H]2CC[C@@H]1CC(OC(=O)[C@H](CO)c1ccccc1)C2 (some centres not stated),.,.,.,.,.,4%[39.9 µM]
COc1ccc(Nc2cc(C(=O)NCc3ccccc3)c3ccccc3n2)cc1OC,1%,.,-10%,.,.,.
O=C(O)c1csc(N/N=C/c2ccc(Br)cc2)n1,-5%,30%,5.4µM*,7%,25%,4%
SMILES,SMN2 splice enh,Rab9 prom act,FLuc counter,ELG1 genotox,NPC1 prom act,Luc counter
CN(C)C(=O)c1ccc(-c2nc(N(C)C)c3ccccc3n2)cc1,25%,.,.,.,.,11µM*
O=C(c1ccc2oc(CCc3ccccc3)nc2c1)N1CC[C@H](O)C1,.,1.4µM*,?,?,3.5µM*,.
CCOc1ccc(CC(=O)Nc2c(C(=O)c3ccccc3)oc3ccc(Cl)cc23)cc1OCC,2%,.,-6%,.,.,.
O=C(Nc1ccccc1)N(Cc1cccc(Cl)c1)c1ccccn1,.,.,-15%,.,.,.
Cc1ccc(CNc2nc(-c3ccco3)nn2C(=O)c2ccccc2[N+](=O)[O-])cc1,.,.,-9%,.,.,.
Cc1occc1C(=O)N/N=C/c1ccccn1,.,?,?,?,25%,?
N/C(Cc1cccs1)=N\OC(=O)COc1ccccc1Cl,-5%,?,24µM*,23µM*,15%,0%
COc1cccc(-c2noc(C3CC(=O)N(c4ccc(F)cc4)C3)n2)c1OC (configuration not stated),.,.,5%,.,.,.
O=C1COc2ccc(C(=O)COC(=O)c3ccccc3[N+](=O)[O-])cc2N1,.,?,1.5µM*,9%,20%,.
O=C(NCc1nc(-c2ccccc2)no1)c1cccs1,-11%,-4%,-2%,-1%,1%,-6%
CCC(=O)Nc1ccccc1C(=O)OCC(=O)Nc1ccc(S(N)(=O)=O)cc1,18%,2%,2%,-3%,0%,2%
CCn1nc(C)c(CCN(C)C(=O)Nc2cc(OC)c(OC)c(OC)c2)c1C,.,.,-1%,.,.,.
Cc1sc(NC(=O)/C=C/c2ccc(C(C)C)cc2)c(C#N)c1C,-5%,2%,-5%,5%,-4%,0%
O=S(=O)(c1ccc(-c2cn3ccccc3n2)cc1)N1CCOCC1,-43%,2%,?,11%,3%,-3%
O=C(c1cc(-c2ccccc2O)on1)N1CCCCCC1,.,?,11µM*,23µM*,?,.
CC(C)Oc1cccc(C(=O)Nc2ccc(CN3CCOCC3)cc2)c1,-48%,1%,12µM*,-4%,6%,3%
CCCOC(=O)c1ccc(-c2ccc(C=O)o2)cc1,1.3µM*,?,13µM*,?,?,-2%
[N-]=[N+]=Nc1ccc(C(=O)CSC[C@H](NC(=O)CC[C@H](N)C(=O)O)C(=O)NCC(=O)O)cc1,5%,-6%[46.1 µM],.,.,18%[46.1 µM],-3%
CCCCOc1ccc(C(=O)NCCc2sc(-c3cccc(F)c3)nc2C)cc1,.,.,-16%,.,.,.
COc1ccc(C(=O)c2oc3ccc(OC)cc3c2N)cc1,14µM*,2.8µM*,7.6µM*,13µM*,2.8µM*,1%
Cc1ccc(C(=O)Nc2ccccc2C(=O)NC(CC(=O)O)C(=O)O)cc1 (configuration not stated),-1%,12%,15µM*,5%,17%,-1%

# Screening data: PubChem, National Center for Advancing Translational Sciences (NCATS)
